Data on 35 compounds can be found in PubChem BioAssay (Tox21).

A number with no mark means an inactive call. Results filed as inconclusive are left out. Active and inactive are the calls of the source. Unless noted, calls come from the whole dose curve.
% is set by controls: 0 for no effect and ±100 for the full control effect.

System in one assay: not listed separately
In words: qHTS assay to identify small molecule agonists of the TGF-beta/Smad signaling pathway (AID 1346859; active = well fitted activation curve with a large enough effect in the signal ratio in the repeat runs, not every such curve was filed as active; the % refers to the signal ratio). Conditions: SBE-bla HEK293T, TGF-beta/Smad beta-lactamase reporter, 5 h; series mostly up to 76.8 µM; activation: at the top concentration. The gist of the method:
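Reporter line: HEK 293T with stably integrated SBE-controlled beta-lactamase. Compound exposure lasts 5 hr at 37 C and 5% CO2; substrate loading follows for 2 hr at room temperature, with emission read at 460 and 530 nm.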
On the technique in general: qHTS replaces the single test concentration by a dilution series.
`CN1CCC(=C2c3ccccc3CC(=O)c3sccc32)CC1`: the “activation” value is 0.086% [at 35.3 µM].

Take `OC[C@]1(O)OC[C@@H](O)[C@H](O)[C@@H]1O`: the result was inactive.

Regarding `CCCCC/C=C\CCC=O`, the “activation” value was 1.72%.

As to `CCCC(=O)O[C@]1(C(=O)CO)CC[C@H]2[C@@H]3CCC4=CC(=O)CC[C@]4(C)[C@H]3[C@@H](O)C[C@@]21C`, the “activation” value was 0.0234% [at 35.3 µM].

In the case of `COC(=O)CCSCCC(=O)OC`, the “activation” value is 0.763%.

Regarding `CC(=O)c1ccccc1O`, the “activation” value is -2.33%.

On to `CC(NC(CCc1ccccc1)C(=O)O)C(=O)N1C(=O)N(C)CC1C(=O)O` (configuration not stated), for which the “activation” value was 6.4% [at 35.3 µM].

As for `NC(=O)c1ccc(N)cc1`, the “activation” value is -0.0519%.

With `CC(C)OC(=O)c1ccccc1`, the “activation” value is 0.298%.

As for `Nc1c2c(nc3ccccc13)CCCC2O` (configuration not stated), the “activation” value was -2.41% [at 35.3 µM].

As for `CCCCCCCCCCCCCCCCC`, the “activation” value was 2.43%.

Consider `COC(=O)CC(C)=O`, for which the “activation” value was 0.875%.

As to `CCN1CCC[C@H]1CNC(=O)c1c(O)c(Cl)cc(Cl)c1OC`, the “activation” value is 0.304% [at 35.3 µM].

`O=C(O)c1ccccc1OP(=O)(O)O`: the “activation” value is 1.3% [at 35.3 µM].

`CCOC(C)(C)C`: the “activation” value is -0.766%.

As to `Nc1nc2c(ncn2COC(CO)CO)c(=O)[nH]1`, the “activation” value was 4.28% [at 35.3 µM].

Turning to `CCCCCCCCCCCCCC=O`, the activation is -2.78% [at 6.97 µM].

As for `c1cnc(N2CCN(Cc3ccc4c(c3)OCO4)CC2)nc1`, the “activation” value was 1.59% [at 35.3 µM].

As for `CC/C=C\CC/C=C/C(OCC)OCC`, the “activation” value is 0.676%.

With `NCCc1cnc[nH]1`, the “activation” value is 0.896% [at 35.3 µM].

For the compound `CCC(=O)OC(C)c1ccccc1` (configuration not stated), the “activation” value was -0.423%.

Consider `COc1c(N2C[C@@H]3CCCN[C@@H]3C2)c(F)cc2c(=O)c(C(=O)O)cn(C3CC3)c12`, for which the “activation” value is -1.11% [at 35.3 µM].

Consider `O=S(O)CO`, for which the “activation” value is 3.62%.

Take `O=c1n(CCO)c(=O)n(CCO)c(=O)n1CCO`: the compound was classed as inactive.

Regarding `CCCCOCCOCCOCCCC`, the “activation” value is -0.634%.

Take `CO[C@]12C[C@@H](COC(=O)c3cncc(Br)c3)CN(C)[C@@H]1Cc1cn(C)c3cccc2c13`: the “activation” value is 0.774% [at 35.3 µM].

With `CCc1ccc(O)c(OC)c1`, the “activation” value was 2.06%.

In the case of `CCCCCCCCS(=O)(=O)Cl`, the “activation” value is -0.0683%.

For `CCO[Si](CCC1CCC2OC2C1)(OCC)OCC` (configuration not stated), the “activation” value was -0.691%.

Take `NC(=O)c1ccc([N+](=O)[O-])cc1`: the “activation” value was -6.63%.

For `CS(=O)(=O)O`, the “activation” value was 0.525%.

Turning to `O=C(O)CCCc1ccccc1`, the “activation” value was -5% [at 35.3 µM].

For `O=Cc1cccc([N+](=O)[O-])c1`, the “activation” value is 0.212%.

As for `N=c1nc(N2CCCCC2)cc(N)n1O`, the “activation” value is -0.123% [at 35.3 µM].

In another assay the target is Thyrotropin-releasing hormone receptor (Homo sapiens) (UniProt P34981). The assay can be described thus: qHTS assay to identify small molecule antagonists of the thyrotropin-releasing hormone receptor (TRHR) signaling pathway (AID 1346877; active = well fitted inhibition curve with a large enough effect in the repeat runs, not every such curve was filed as active). Conditions: TRHR-HEK293, TRH-induced calcium fluorescence, antagonist mode; series mostly up to 51.3 µM; activity, negative = inhibition: at the top concentration. In outline: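 TRHR-expressing HEK293 cells were seeded, cultured 18 h at 37 °C, then loaded with calcium dye for 2 h. Compounds were pre-incubated 5 min at room temperature before 1 nM TRH (final) was added, and kinetic fluorescence was recorded for 3 min.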
Thyrotropin-releasing hormone receptor (Homo sapiens), sequence (P34981 whole entry, looked up): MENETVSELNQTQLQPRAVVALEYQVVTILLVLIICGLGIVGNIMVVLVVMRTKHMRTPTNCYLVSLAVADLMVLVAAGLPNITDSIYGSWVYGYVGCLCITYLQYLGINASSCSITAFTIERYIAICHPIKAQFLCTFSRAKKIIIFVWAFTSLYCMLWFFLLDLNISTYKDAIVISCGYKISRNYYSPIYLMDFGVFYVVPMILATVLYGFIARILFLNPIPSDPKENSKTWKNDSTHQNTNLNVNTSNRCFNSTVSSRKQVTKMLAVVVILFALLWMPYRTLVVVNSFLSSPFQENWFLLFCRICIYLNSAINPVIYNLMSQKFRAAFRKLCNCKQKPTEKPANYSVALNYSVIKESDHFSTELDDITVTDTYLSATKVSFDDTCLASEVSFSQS
As to `OC[C@]1(O)OC[C@@H](O)[C@H](O)[C@@H]1O`, the outcome was inactive.

Take `CCCCC/C=C\CCC=O`: the “activity, negative = inhibition” value was -1.16%.

Turning to `CCCC(=O)O[C@]1(C(=O)CO)CC[C@H]2[C@@H]3CCC4=CC(=O)CC[C@]4(C)[C@H]3[C@@H](O)C[C@@]21C`, the “activity, negative = inhibition” value was -0.144% [at 23.6 µM].

As for `COC(=O)CCSCCC(=O)OC`, the “activity, negative = inhibition” value is -4.44%.

With `CC(=O)c1ccccc1O`, the “activity, negative = inhibition” value is 0.196%.

With `CC(NC(CCc1ccccc1)C(=O)O)C(=O)N1C(=O)N(C)CC1C(=O)O` (configuration not stated), the “activity, negative = inhibition” value is -0.513% [at 23.6 µM].

For `Nc1c2c(nc3ccccc13)CCCC2O` (configuration not stated), the “activity, negative = inhibition” value is 3.95% [at 23.6 µM].

As to `CCCCCCCCCCCCCCCCC`, the “activity, negative = inhibition” value was -1.87%.

For the compound `COC(=O)CC(C)=O`, the “activity, negative = inhibition” value is 0.155%.

Take `COc1ccc2c(c1)c(CC(=O)OCC(=O)O)c(C)n2C(=O)c1ccc(Cl)cc1`: the “activity, negative = inhibition” value was 0.928% [at 23.6 µM].

Take `CCN1CCC[C@H]1CNC(=O)c1c(O)c(Cl)cc(Cl)c1OC`: the “activity, negative = inhibition” value was -1.06% [at 23.6 µM].

With `O=C(O)c1ccccc1OP(=O)(O)O`, the “activity, negative = inhibition” value was 1.84% [at 23.6 µM].

Take `CCOC(C)(C)C`: the “activity, negative = inhibition” value is 5.08%.

Consider `Nc1nc2c(ncn2COC(CO)CO)c(=O)[nH]1`, for which the “activity, negative = inhibition” value was -0.187% [at 23.6 µM].

As for `CCCCCCCCCCCCCC=O`, the activity, negative = inhibition is -5.43% [at 4.65 µM].

Regarding `c1cnc(N2CCN(Cc3ccc4c(c3)OCO4)CC2)nc1`, the “activity, negative = inhibition” value was 0.589% [at 23.6 µM].

Turning to `NCCc1cnc[nH]1`, the “activity, negative = inhibition” value is -0.619% [at 23.6 µM].

With `CCC(=O)OC(C)c1ccccc1` (configuration not stated), the “activity, negative = inhibition” value is 0.546%.

Consider `O=S(O)CO`, for which the “activity, negative = inhibition” value is -2.84%.

As to `O=c1n(CCO)c(=O)n(CCO)c(=O)n1CCO`, the outcome was inactive.

As to `CCCCOCCOCCOCCCC`, the “activity, negative = inhibition” value is -1.71%.

For `CO[C@]12C[C@@H](COC(=O)c3cncc(Br)c3)CN(C)[C@@H]1Cc1cn(C)c3cccc2c13`, the “activity, negative = inhibition” value is 1.22% [at 23.6 µM].

For the compound `CCc1ccc(O)c(OC)c1`, the “activity, negative = inhibition” value is -1.99%.

On to `CCCCCCCCS(=O)(=O)Cl`, for which the “activity, negative = inhibition” value is 1.25%.

For `CCO[Si](CCC1CCC2OC2C1)(OCC)OCC` (configuration not stated), the “activity, negative = inhibition” value was 4.56%.

On to `CS(=O)(=O)O`, for which the “activity, negative = inhibition” value was 0.579%.

For the compound `O=C(O)CCCc1ccccc1`, the “activity, negative = inhibition” value was -5.57% [at 23.6 µM].

Regarding `O=Cc1cccc([N+](=O)[O-])c1`, the “activity, negative = inhibition” value was -2.01%.

On to `N=c1nc(N2CCCCC2)cc(N)n1O`, for which the “activity, negative = inhibition” value was -4.92% [at 23.6 µM].

Another assay shares this target. In words: qHTS assay to identify small molecule agonists of the thyrotropin-releasing hormone receptor (TRHR) signaling pathway (AID 1346891). Conditions: TRHR-HEK293 calcium fluorescence, agonist mode; series mostly up to 57.6 µM; activation: at the top concentration. In outline: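 Cells: TRHR-Hek293, seeded and incubated 18 h. Dye loading: 2 h at 37 °C. Compound added from DMSO stock by pin tool. Read-out: kinetic calcium fluorescence over 3 min.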
For the compound `OC[C@]1(O)OC[C@@H](O)[C@H](O)[C@@H]1O`, the outcome was inactive.

On to `CCCCC/C=C\CCC=O`, for which the “activation” value was -0.385%.

Turning to `CCCC(=O)O[C@]1(C(=O)CO)CC[C@H]2[C@@H]3CCC4=CC(=O)CC[C@]4(C)[C@H]3[C@@H](O)C[C@@]21C`, the “activation” value was 0.729% [at 26.5 µM].

For `COC(=O)CCSCCC(=O)OC`, the “activation” value was -0.0093%.

In the case of `CC(=O)c1ccccc1O`, the “activation” value is 0.0898%.

With `CC(NC(CCc1ccccc1)C(=O)O)C(=O)N1C(=O)N(C)CC1C(=O)O` (configuration not stated), the “activation” value was -0.0798% [at 26.5 µM].

With `Nc1c2c(nc3ccccc13)CCCC2O` (configuration not stated), the “activation” value was 0.0585% [at 26.5 µM].

For `CCCCCCCCCCCCCCCCC`, the “activation” value was -0.896%.

Consider `COC(=O)CC(C)=O`, for which the “activation” value was -0.0046%.

`COc1ccc2c(c1)c(CC(=O)OCC(=O)O)c(C)n2C(=O)c1ccc(Cl)cc1`: the “activation” value was 0.0458% [at 26.5 µM].

In the case of `CCN1CCC[C@H]1CNC(=O)c1c(O)c(Cl)cc(Cl)c1OC`, the “activation” value is -0.389% [at 26.5 µM].

As to `O=C(O)c1ccccc1OP(=O)(O)O`, the “activation” value was 0.908% [at 26.5 µM].

Turning to `CCOC(C)(C)C`, the “activation” value was 0.102%.

Take `Nc1nc2c(ncn2COC(CO)CO)c(=O)[nH]1`: the “activation” value is -0.0748% [at 26.5 µM].

Take `CCCCCCCCCCCCCC=O`: the activation was 0.0389% [at 5.23 µM].

As for `c1cnc(N2CCN(Cc3ccc4c(c3)OCO4)CC2)nc1`, the “activation” value was 0.0256% [at 26.5 µM].

Turning to `NCCc1cnc[nH]1`, the “activation” value was 0.99% [at 26.5 µM].

As to `CCC(=O)OC(C)c1ccccc1` (configuration not stated), the “activation” value is -0.247%.

In the case of `O=S(O)CO`, the “activation” value was 0.0655%.

Consider `O=c1n(CCO)c(=O)n(CCO)c(=O)n1CCO`, for which the result was inactive.

Turning to `CCCCOCCOCCOCCCC`, the “activation” value is -0.212%.

On to `CO[C@]12C[C@@H](COC(=O)c3cncc(Br)c3)CN(C)[C@@H]1Cc1cn(C)c3cccc2c13`, for which the “activation” value was 2.2% [at 26.5 µM].

Consider `CCc1ccc(O)c(OC)c1`, for which the “activation” value was -0.467%.

`CCCCCCCCS(=O)(=O)Cl`: the “activation” value was 0.0281%.

For the compound `CCO[Si](CCC1CCC2OC2C1)(OCC)OCC` (configuration not stated), the “activation” value is -0.0955%.

As to `CS(=O)(=O)O`, the “activation” value is -0.273%.

On to `O=C(O)CCCc1ccccc1`, for which the “activation” value was -0.0761% [at 26.5 µM].

`O=Cc1cccc([N+](=O)[O-])c1`: the “activation” value was 0.246%.

As to `N=c1nc(N2CCCCC2)cc(N)n1O`, the “activation” value was 0.0893% [at 26.5 µM].
